The list shows a part of the results. Values without a mark were called inactive. No stated cut-off is given here; in the data, active means activation above about 17%; inactive means the rest.

Sequence of 5-hydroxytryptamine receptor 5A (Homo sapiens) (P47898 whole entry, looked up): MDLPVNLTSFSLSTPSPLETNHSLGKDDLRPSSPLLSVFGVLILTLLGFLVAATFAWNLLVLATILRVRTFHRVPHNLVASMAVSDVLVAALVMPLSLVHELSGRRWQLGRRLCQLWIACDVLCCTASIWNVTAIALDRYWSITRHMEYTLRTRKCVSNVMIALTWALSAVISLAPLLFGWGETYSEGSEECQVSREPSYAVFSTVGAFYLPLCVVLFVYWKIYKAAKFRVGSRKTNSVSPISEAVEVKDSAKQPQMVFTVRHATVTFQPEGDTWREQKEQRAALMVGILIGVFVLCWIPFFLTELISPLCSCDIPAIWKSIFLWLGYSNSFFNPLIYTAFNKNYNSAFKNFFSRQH

The experiment addresses 5-hydroxytryptamine receptor 5A (Homo sapiens) (UniProt P47898). Description: activation of human 5-HT5A receptor – cell-based, luminescence, counter-screen for OPRM1-OPRD1 heterodimer agonist project (AID 504905).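 Further: 0% = vehicle-treated cells and 100% = reference agonist response.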 Particulars: HTR5A agonist counterscreen, at 9.3 µM, active compounds read high.
Turning to `CCOC(=O)C1(CCc2ccccc2)CCN(Cc2ccco2)CC1`, the activation is 3.8%. `C[C@]12CC[C@H](O)C[C@H]1CC[C@@H]1C2CC[C@]2(C)[C@@H](C3=CC(=O)OC3)[C@@H](O)C[C@]12O` (some centres undefined): the activation is -0.48%.

Regarding `COC1C(O)C(C)OC(OC2CCC3(C=O)C(CCC4C3CCC3(C)C(C5=CC(=O)OC5)CCC43O)C2)C1O` (centres undefined), the activation is 13.7%. Under `CCC1(C)CC(CCNCc2ccc(N(C)C)cc2)(c2ccc(F)cc2)CCO1` (centres undefined) stands 0.44%.

The record behind these values is PubChem BioAssay AID504905 (The Scripps Research Institute Molecular Screening Center, 2011).
